In all, about 5,500 compounds went through this assay and about 2,000 (36%) were called active. Not shown: some 18% with an inconclusive outcome. Rule as the data show it: active = normalized growth mostly below about 0.91 (no sharp cut-off); inconclusive = no clear call, values can overlap the other calls; inactive = mostly above about 0.92. The list shows a part of the results.
Assay: chemical genetic growth profiling, strain panel (AID 1159580);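 also: tested at 20 µM; growth read once vehicle control cultures reached saturation at 30 °C; 1 = growth at the plate median or of vehicle wells; lower values mean less growth of the strain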
Settings: growth OD

Measured: normalized growth

CCC1(CC)C(=O)C=CNC1=O
inactive: S. cerevisiae deletion strains, locus YJR066W, strain TOR1, active compounds read low 0.961 | S. cerevisiae deletion strains, locus YKL009W, strain mrt4, active compounds read low 1 | S. cerevisiae deletion strains, locus YKL068W, active compounds read low 1 | S. cerevisiae deletion strains, locus YKL085W, strain MDH1 (second series), active compounds read low 1 | S. cerevisiae deletion strains, locus YKL085W, strain MDH1, active compounds read low 1 | S. cerevisiae deletion strains, locus YKL160W, strain elf1, active compounds read low 0.992 | S. cerevisiae deletion strains, locus YKL190W, strain CNB1, active compounds read low 1 | S. cerevisiae deletion strains, locus YKR001C, strain vps1, active compounds read low 0.983 | S. cerevisiae deletion strains, locus YKR026C, strain gcn3, active compounds read low 0.97 | S. cerevisiae deletion strains, locus YKR091W, strain srl3, active compounds read low 1 | S. cerevisiae deletion strains, locus YLL001W, strain dnm1, active compounds read low 0.985 | S. cerevisiae deletion strains, locus YLL026W, active compounds read low 0.99 | S. cerevisiae deletion strains, locus YLL041C, strain sdh2, active compounds read low 0.985 | S. cerevisiae deletion strains, locus YLR027C, strain aat2, active compounds read low 0.996 | S. cerevisiae deletion strains, locus YLR039C, strain RIC1, active compounds read low 1.01 | S. cerevisiae deletion strains, locus YLR058C, strain SHM2, active compounds read low 1.01 | S. cerevisiae deletion strains, locus YLR102C, strain apc9, active compounds read low 1.01 | S. cerevisiae deletion strains, locus YLR113W, strain HOG1, active compounds read low 0.988 | S. cerevisiae deletion strains, locus YLR221C, strain rsa3, active compounds read low 1.01 | S. cerevisiae deletion strains, locus YLR258W, strain gsy2, active compounds read low 1.01 | S. cerevisiae deletion strains, locus YLR262C, strain YPT6 (second series), active compounds read low 1.02 | S. cerevisiae deletion strains, locus YLR262C, strain YPT6, active compounds read low 1.01 | S. cerevisiae deletion strains, locus YLR268W, strain sec22, active compounds read low 1.01 | S. cerevisiae deletion strains, locus YLR320W, strain mms22, active compounds read low 1.02 | S. cerevisiae deletion strains, locus YLR330W, strain CHS5, active compounds read low 1.01 | S. cerevisiae deletion strains, locus YLR342W, strain FKS1 (second series), active compounds read low 1.06 | S. cerevisiae deletion strains, locus YLR342W, strain FKS1, active compounds read low 1.01 | S. cerevisiae deletion strains, locus YLR357W, strain rsc2, active compounds read low 1 | S. cerevisiae deletion strains, locus YLR370C, strain arc18, active compounds read low 0.997 | S. cerevisiae deletion strains, locus YLR371W, strain rom2, active compounds read low 1.01 | S. cerevisiae deletion strains, locus YLR384C, strain iki3, active compounds read low 0.995 | S. cerevisiae deletion strains, locus YLR418C, strain cdc73, active compounds read low 1.02 | S. cerevisiae deletion strains, locus YML016C, strain PPZ1, active compounds read low 1 | S. cerevisiae deletion strains, locus YML032C, strain rad52, active compounds read low 0.997 | S. cerevisiae deletion strains, locus YML120C, strain ndi1, active compounds read low 0.994 | S. cerevisiae deletion strains, locus YML124C, strain tub3, active compounds read low 1.01 | S. cerevisiae deletion strains, locus YMR058W, strain fet3, active compounds read low 0.989 | S. cerevisiae deletion strains, locus YMR078C, strain ctf18, active compounds read low 1.01 | S. cerevisiae deletion strains, locus YMR125W, strain sto1, active compounds read low 0.973 | S. cerevisiae deletion strains, locus YMR129W, active compounds read low 0.991 | S. cerevisiae deletion strains, locus YMR205C, strain PFK2, active compounds read low 1.05 | S. cerevisiae deletion strains, locus YMR223W, strain ubp8, active compounds read low 1.02 | S. cerevisiae deletion strains, locus YMR231W, strain pep5, active compounds read low 0.998 | S. cerevisiae deletion strains, locus YMR263W, strain SAP30, active compounds read low 0.995 | S. cerevisiae deletion strains, locus YMR307W, strain GAS1, active compounds read low 1.01 | S. cerevisiae deletion strains, locus YNL067W, strain RPL9B, active compounds read low 0.981 | S. cerevisiae deletion strains, locus YNL071W, strain lat1, active compounds read low 0.994 | S. cerevisiae deletion strains, locus YNL128W, strain TEP1, active compounds read low 1.03 | S. cerevisiae deletion strains, locus YNL183C, strain NPR1, active compounds read low 0.958 | S. cerevisiae deletion strains, locus YNL209W, strain ssb2, active compounds read low 1 | S. cerevisiae deletion strains, locus YNL233W, strain BNI4, active compounds read low 0.978 | S. cerevisiae deletion strains, locus YNL248C, strain rpa49, active compounds read low 0.96 | S. cerevisiae deletion strains, locus YNL250W, strain rad50, active compounds read low 1.02 | S. cerevisiae deletion strains, locus YNL271C, strain bni1, active compounds read low 1.01 | S. cerevisiae deletion strains, locus YNL298W, strain CLA4, active compounds read low 1 | S. cerevisiae deletion strains, locus YNL307C, strain MCK1, active compounds read low 1.02 | S. cerevisiae deletion strains, locus YNL322C, strain KRE1 (second series), active compounds read low 0.992 | S. cerevisiae deletion strains, locus YNL322C, strain KRE1, active compounds read low 0.999 | S. cerevisiae deletion strains, locus YNR049C, strain mso1, active compounds read low 0.994 | S. cerevisiae deletion strains, locus YNR052C, strain pop2, active compounds read low 1.01 | S. cerevisiae deletion strains, locus YOL006C, strain TOP1, active compounds read low 0.966 | S. cerevisiae deletion strains, locus YOL012C, strain htz1 0.962 | S. cerevisiae deletion strains, locus YOL147C, strain pex11, active compounds read low 1.01 | S. cerevisiae deletion strains, locus YOR001W, strain rrp6, active compounds read low 0.971 | S. cerevisiae deletion strains, locus YOR061W, strain CKA2, active compounds read low 1.01 | S. cerevisiae deletion strains, locus YOR069W, strain VPS5, active compounds read low 1.01 | S. cerevisiae deletion strains, locus YOR070C, strain gyp1, active compounds read low 1 | S. cerevisiae deletion strains, locus YOR080W, strain dia2, active compounds read low 0.999 | S. cerevisiae deletion strains, locus YOR083W, strain WHI5, active compounds read low 0.984 | S. cerevisiae deletion strains, locus YOR106W, strain vam3, active compounds read low 1.01 | S. cerevisiae deletion strains, locus YOR136W, strain idh2, active compounds read low 0.994 | S. cerevisiae deletion strains, locus YOR144C, strain elg1, active compounds read low 1 | S. cerevisiae deletion strains, locus YOR184W, strain ser1, active compounds read low 1.02 | S. cerevisiae deletion strains, locus YOR231W, strain MKK1, active compounds read low 0.98 | S. cerevisiae deletion strains, locus YOR265W, strain rbl2, active compounds read low 0.996 | S. cerevisiae deletion strains, locus YOR270C, strain vph1, active compounds read low 0.994 | S. cerevisiae deletion strains, locus YOR290C, strain snf2, active compounds read low 0.965 | S. cerevisiae deletion strains, locus YOR316C, strain cot1, active compounds read low 1.01 | S. cerevisiae deletion strains, locus YPL051W, strain arl3, active compounds read low 0.985 | S. cerevisiae deletion strains, locus YPL078C, strain atp4, active compounds read low 0.968 | S. cerevisiae deletion strains, locus YPL106C, strain sse1, active compounds read low 1 | S. cerevisiae deletion strains, locus YPL240C, strain hsp82, active compounds read low 1.02 | S. cerevisiae deletion strains, locus YPL256C, strain CLN2, active compounds read low 1.01 | S. cerevisiae deletion strains, locus YPR119W, strain clb2, active compounds read low 1 | S. cerevisiae deletion strains, locus YPR141C, strain kar3, active compounds read low 1 | S. cerevisiae deletion strains, locus YPR163C, strain tif3, active compounds read low 1.01 | S. cerevisiae deletion strains, locus YPR167C, strain met16, active compounds read low 1.01 | S. cerevisiae deletion strains, strain wtn01, active compounds read low 1.02 | S. cerevisiae strains, strain wild type, active compounds read low 0.996

From PubChem BioAssay AID1159580 (chemical genetic matrix, 2015)
